The text below walks through data of PubChem BioAssay (NCI).

Among the test systems are HCT-15 colon; HT29 colon; SNB-75 CNS; SNB-19 CNS; U251 CNS; PC-3 prostate; SK-MEL-5 melanoma; UACC-62 melanoma; LOX IMVI melanoma; SK-MEL-28 melanoma; SK-MEL-2 melanoma; EKVX NSCLC; SN12C renal; TK-10 renal; ACHN renal; CAKI-1 renal; A498 renal; CCRF-CEM leukemia; MOLT-4 leukemia; UO-31 renal.
Common to all, as to test: NCI-60 one-dose screen, 48 h (100 = growth as untreated, 0 = no growth, -100 = all killed)
Common to all, as to settings: 10 µM unless noted

Values joined by “and” are separate entries in the source; they are usually repeats but may differ in a detail not shown here. Identical values can stand only once. This is part of a sample that, as a whole, favours compounds with a hit. Of some 83,000 tested, about 20% had one in any assay.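 The test compound was applied at a single concentration to cells in 96-well plates for 48 hours, and percent growth was recorded.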 Active and inactive are the calls of the source. How the source made its calls: active means growth percent below 10; inactive means the rest.

Consider `CCCCSc1ccc2nc(-c3ccc(OCCCN=C(N)N)cc3)cn2c1`, for which the growth was 92.7% (inactive) in the assay with HCT-15 colon; 53% (inactive) in the assay on HT29 colon; 22.5% (inactive) in the assay on SNB-75 CNS; 24.5% (inactive) in the assay with SNB-19 CNS; 13.1% (inactive) in the assay on U251 CNS; 54% (inactive) in the assay with PC-3 prostate. Moreover, the growth in the assay with SK-MEL-5 melanoma was 52.8% (inactive); in the assay with UACC-62 melanoma, 52% (inactive); in the assay with LOX IMVI melanoma it was 61.3% (inactive); with SK-MEL-28 melanoma it was 38.3% (inactive); in the assay on SK-MEL-2 melanoma it was 48.4% (inactive); in the assay on EKVX NSCLC, 95.6% (inactive). The growth in the assay on SN12C renal was 88.3% (inactive); in the assay on TK-10 renal it was 110% (inactive); with ACHN renal, 89.2% (inactive); in the assay on CAKI-1 renal, 62.3% (inactive); with A498 renal it was 89.4% (inactive); in the assay on CCRF-CEM leukemia it was 53.4% (inactive). In the assay on MOLT-4 leukemia, the growth was 53.1% (inactive).

`Cc1ccc(NC(=O)c2ccc(CN3CCN(C)CC3)cc2)cc1Nc1nccc(-c2cccnc2)n1`: the growth with HCT-15 colon is 88.5% (inactive) and 48.2% (inactive); with HT29 colon, 52.9% (inactive) and 24.1% (inactive); in the assay on SNB-75 CNS, 99.4% (inactive) and 82.5% (inactive); in the assay with SNB-19 CNS, 112% (inactive) and 95% (inactive); with U251 CNS, 89.4% (inactive) and 65.7% (inactive); in the assay with PC-3 prostate, 89.4% (inactive) and 72% (inactive). Moreover, the growth in the assay with SK-MEL-5 melanoma is 77.7% (inactive) and 63.2% (inactive); in the assay on UACC-62 melanoma, 92.3% (inactive) and 87.9% (inactive); in the assay on LOX IMVI melanoma, 88.4% (inactive) and 77.1% (inactive); in the assay with SK-MEL-28 melanoma it was 109% (inactive) and 77.8% (inactive); in the assay with EKVX NSCLC, 84.3% (inactive) and 90.9% (inactive); with SN12C renal, 94% (inactive) and 83.7% (inactive). In addition, the growth was 92.4% (inactive) and 77.6% (inactive) in the assay with UO-31 renal; 110% (inactive) and 74.9% (inactive) in the assay with TK-10 renal; 101% (inactive) and 82.7% (inactive) in the assay with ACHN renal; 100% (inactive) and 102% (inactive) with CAKI-1 renal; 86.3% (inactive) and 82.5% (inactive) with A498 renal; 93.4% (inactive) and 49.7% (inactive) in the assay with CCRF-CEM leukemia. The growth in the assay with MOLT-4 leukemia is 82% (inactive) and 45.1% (inactive).

In the case of `CCOC(=O)N(O)c1ccc(/C=C/c2ccccc2)cc1`, the growth in the assay with HCT-15 colon was 69.8% (inactive) and 72.3% (inactive); with HT29 colon, 66.8% (inactive) and 53.7% (inactive); with SNB-75 CNS, 93.6% (inactive) and 96.4% (inactive); with SNB-19 CNS, 91.2% (inactive) and 74.5% (inactive); in the assay with U251 CNS it was 54.6% (inactive) and 58.1% (inactive); with PC-3 prostate, 55% (inactive) and 67.5% (inactive). Also, the growth in the assay on SK-MEL-5 melanoma was 66.2% (inactive) and 57.1% (inactive); with UACC-62 melanoma, 29.4% (inactive) and -29.2% (active); in the assay with LOX IMVI melanoma, 60.2% (inactive) and 58.5% (inactive); in the assay on SK-MEL-28 melanoma, 103% (inactive) and 108% (inactive); with SK-MEL-2 melanoma it was 66.5% (inactive) and 53.1% (inactive); in the assay with EKVX NSCLC, 91.8% (inactive). The growth in the assay with SN12C renal was 66.3% (inactive) and 62.6% (inactive); in the assay on TK-10 renal it was 4.6% (active); in the assay with ACHN renal, 76.2% (inactive) and 70.3% (inactive); in the assay with CAKI-1 renal, 51.7% (inactive) and 81.4% (inactive); in the assay on A498 renal, -67.4% (active) and -83.1% (active); in the assay on CCRF-CEM leukemia, 55.2% (inactive) and 63% (inactive). The growth in the assay with MOLT-4 leukemia was 59.4% (inactive) and 60.9% (inactive).

Take `COc1c(NC=O)c2c(c([N+](=O)[O-])c1OC)C(=O)OC2`: the growth is 115% (inactive) and 90.4% (inactive) in the assay with HCT-15 colon; 102% (inactive) and 112% (inactive) with HT29 colon; 89.1% (inactive) and 62.6% (inactive) in the assay with SNB-75 CNS; 102% (inactive) and 99.5% (inactive) in the assay on SNB-19 CNS; 99.9% (inactive) and 101% (inactive) with U251 CNS; 90.7% (inactive) and 102% (inactive) in the assay on PC-3 prostate. Also, the growth with SK-MEL-5 melanoma was 112% (inactive) and 95.4% (inactive); with UACC-62 melanoma it was 104% (inactive) and 93.7% (inactive); with LOX IMVI melanoma it was 103% (inactive); in the assay with SK-MEL-28 melanoma it was 111% (inactive) and 103% (inactive); with SK-MEL-2 melanoma, 107% (inactive) and 120% (inactive); in the assay on EKVX NSCLC, 110% (inactive) and 85.7% (inactive). Moreover, the growth in the assay with SN12C renal is 92.1% (inactive) and 94.8% (inactive); with TK-10 renal, 114% (inactive) and 111% (inactive); in the assay with ACHN renal it was 130% (inactive) and 112% (inactive); with CAKI-1 renal, 105% (inactive) and 89.1% (inactive); in the assay on A498 renal, 111% (inactive); in the assay with CCRF-CEM leukemia, 91.5% (inactive) and 3.53% (active). In the assay with MOLT-4 leukemia, the growth was 67.9% (inactive) and 115% (inactive).

Take `Cc1ccc(/C=C/c2c(C(=O)/C=C/c3ccccc3)c(C)nc3ccccc23)cc1`: the growth in the assay on HCT-15 colon was -24.6% (active); in the assay on HT29 colon, 0.173% (active); with SNB-75 CNS, 29% (inactive); in the assay with SNB-19 CNS, 15.7% (inactive); with U251 CNS, -5.93% (active); in the assay on PC-3 prostate, 31.3% (inactive). Also, the growth in the assay with SK-MEL-5 melanoma was 32.3% (inactive); in the assay with UACC-62 melanoma, 29.2% (inactive); in the assay on LOX IMVI melanoma, -79.4% (active); in the assay on SK-MEL-28 melanoma, 24.3% (inactive); in the assay on SK-MEL-2 melanoma, 2.34% (active); in the assay with EKVX NSCLC, 46.5% (inactive). Moreover, the growth with SN12C renal was 36.9% (inactive); in the assay with TK-10 renal it was 29.3% (inactive); in the assay with ACHN renal, 8.19% (active); in the assay on CAKI-1 renal it was 22.3% (inactive); with A498 renal, 59.3% (inactive); in the assay with CCRF-CEM leukemia, 5.43% (active). Besides, the growth in the assay on MOLT-4 leukemia is 6.13% (active).
